# Assay outcomes from PubChem.
# In the library only some 7.8% were active in any assay of this set; here they are far more common.
# MARV entry inh – inhibitors of Marburg virus binding or cell entry; Marburg virus pseudotyped entry inhibition, cell reporter; Potency, µM (top dose mostly 37.8 µM), for the others: at the top dose activity change, negative = inhibition, usual class: inhibitors; 300,000 tested, 1.8% active; calls by dose curve; tested in HEK293 cells; further: potency means the concentration at half of the fitted maximal effect
# Vaccinia mCherry – vaccinia inhibition (mCherry reporter). Vaccinia virus mCherry reporter infection, fluorescence. Potency, µM (titrated, usually from 36.5 µM), inactives show at the top dose activity change, negative = inhibition, most hits filed as inhibitors. 310,000 tested, 0.63% active; calls by dose curve; tested in A549 cells; further: potency means the concentration at half of the fitted maximal effect; nearly all actives have a fitted effect of over 35% in size
# LASV entry inh – inhibitors of Lassa virus binding or cell entry. Lassa virus pseudotype entry inhibition, cell reporter. Potency, µM (titrated, usually from 37.9 µM), inactives show at the highest dose activity change, negative = inhibition, actives largely listed as inhibitors. 300,000 tested, 1.2% active. AID 540256; calls by dose curve; tested in HEK293 cells; further: potency means the concentration at half of the fitted maximal effect; nearly all actives have a fitted effect of over 50% in size
# HCMV inh – human cytomegalovirus inhibition; activity change, negative = inhibition, % at 57.5 µM; HFF cells, HCMV-luciferase reporter, 72 h; hits give low values; 410,000 tested, 4.5% active; in the data active means activity change below about -60%; inconclusive means no clear call, values can overlap the other calls; inactive means above about -39%
#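 HFF cells seeded 16 h at 37C, treated with compounds, infected with luciferase-reporter HCMV at MOI 1 PFU/cell; luciferase read at 72 h post infection, normalized to buffer-only and Salinomycin controls.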
# Vaccinia Venus – vaccinia inhibition (Venus reporter). Vaccinia virus Venus reporter expression, fluorescence. Potency, µM (doses to about 36.5 µM), without a hit: at the highest dose activity change, negative = inhibition, hits mostly inhibitors. 330,000 tested, 0.46% active. AID 720580; calls by dose curve; tested in A549 cells; further: potency means the concentration at half of the fitted maximal effect; nearly all actives have a fitted effect of over 30% in size
# HCV inhibitor – HCV inhibition | Huh7.5.1 HCVcc-Cre infection, luciferase reporter, 44 h | Potency, µM (series often up to 41.8 µM), without a hit: top-dose activity change, negative = inhibition, actives largely listed as inhibitors | 340,000 tested, 3.4% active | AID 651820; active means well fitted inhibition curve with a large enough effect; inconclusive means small, poorly fitted or top-dose-only effect, or another doubt; inactive means no such curve, though single readings can be large or run the other way; further: potency means the concentration at half of the fitted maximal effect
#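 Cells seeded at 1,000/well and cultured 4 h, then compounds added followed by HCVcc-Cre virus (~0.5 moi). After 44 h further culture, luciferase substrate was added, plates held 15 min at room temperature, and luminescence read for 15 sec.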
# * = called active by the depositor; i = inactive; ? = inconclusive; nt = not tested or not shown; [ ] = dose if it differs, or a comment. On the % scale 0 is the no-effect control and ±100 the full control effect.
SMILES,MARV entry inh,Vaccinia mCherry,LASV entry inh,HCMV inh,Vaccinia Venus,HCV inhibitor
O=C1CC(Sc2ncccn2)C(=O)N1c1ccccc1 (stereo not given),-12%,-9%,15%,51,0%,11%
C[C@H]1[C@@H](NS(=O)(=O)c2ccc(F)cc2)CC[C@@]23CCCN2C(=O)CCC[C@@H]13,nt,nt,nt,16,nt,nt
CC1CCCCN1C(=O)Cn1cc(C=O)c2ccccc21 (stereo not given),16%,1%,8%,-23,-6%,-1%
Cc1ccc(C(=O)OC[C@H]2O[C@H](Cl)C[C@H]2OC(=O)c2ccc(C)cc2)cc1,1%[14.2 µM],nt,nt,nt,nt,nt
CC(=O)NCC1COc2ccccc2O1 (stereo not given),nt,nt,nt,2,nt,16%
CCCCNC(=S)NCc1ccc2[nH]c3c(c2c1)CCCC3,nt,-23%,nt,-1,-21%,?
COc1cc(/C=C/c2nc3ccccc3c(=O)n2-c2cccc(O)c2)ccc1O,?,?,1.3µM*,0,177%,?
COc1ccc(O[C@H]2C=C[C@@H](c3ccccc3)O[C@H]2COC(=O)CCC(C)=NO[C@H](C)c2cn([C@@H]3COC[C@@H]3O)nn2)cc1,-3%[14.2 µM],nt,26%[14.3 µM],nt,nt,nt
COc1ccc(S(=O)(=O)N2CCCCCC2)cc1C(=O)NCc1ccccc1Cl,-1%,-5%,?,-27,-23%,9%
c1ccc2c(-c3ccncc3)c[nH]c2c1,-30%,-21%,-5%,-18,7%,7.9µM*
COc1ccc(C(O)(c2ccccc2OC)C(CN2CCOCC2)c2ccccc2)cc1 (stereo not given),11µM*,-25%,nt,-26,-22%,?
C=CCCC[C@@H]1OC(=O)CNC(=O)C([C@@H](C)CC)NC(=O)[C@@H]2CCCN2C(=O)C([C@@H](C)CC)OC(=O)[C@H](Cc2ccccc2)N(C)C(=O)[C@H](C(C)C)NC(=O)C1(C)C (stereo not given in full),nt,?,nt,-73*,?,nt
CC(Sc1ncnc2c1cnn2-c1ccccc1)C(=O)NCC1CCCO1 (stereo not given),nt,nt,nt,-3,nt,?
CC1CC(C)CN(C(=O)c2ccc3c(c2NCCO)C(=O)c2ccccc2C3=O)C1 (stereo not given),10µM*,-24%,?,-13,15%,?
COc1cc(CN2CCN(S(=O)(=O)c3ccc(NC(C)=O)cc3)CC2)cc(OC)c1OC,nt,-12%,-2%[46.1 µM],-106*,-6%,nt
O=C(Nc1cc(F)ccc1F)N1CCN(c2ccnc3cc(Cl)ccc23)CC1,nt,nt,nt,-83*,nt,11µM*
COc1cccc(-c2sc3ccc(OC)cc3c2C#CCC(C)O)c1 (stereo not given),nt,-19%,nt,54,?,?
O=C(NCc1ccc(Cl)cc1)N1CCN(S(=O)(=O)c2ccccc2)CC1,-16%[46.1 µM],-7%,?,-67*,10%,-3%
CC1=Nc2ccccc2N=C(NC(=O)CSC(=S)N2CCN(C)CC2)C1c1ccccc1 (stereo not given),?,-24%,-14%,99,-9%,-9%
O=C(OC[C@H]1O[C@@H](OC(=O)c2cc(O)c(O)c(OC(=O)c3cc(O)c(O)c(O)c3)c2)[C@H](OC(=O)c2cc(O)c(O)c(OC(=O)c3cc(O)c(O)c(O)c3)c2)[C@@H](OC(=O)c2cc(O)c(O)c(OC(=O)c3cc(O)c(O)c(O)c3)c2)[C@@H]1OC(=O)c1cc(O)c(O)c(OC(=O)c2cc(O)c(O)c(O)c2)c1)c1cc(O)c(O)c(OC(=O)c2cc(O)c(O)c(O)c2)c1,nt,5.6µM*,nt,nt,10µM*,11µM*
CC(=O)CC1(OC(C)=O)C(=O)N(C)c2ccccc21 (stereo not given),?,-14%,-29%[46.1 µM],-64*,-16%,5%
CCn1c(C(=O)NCc2cccc(Br)c2)cc2oc3ccccc3c21,?,0%,nt,-82*,-1%,nt
Nc1nonc1-c1nc2ccccc2n1Cc1ccc(Cl)cc1,8%,nt,-16%,20,nt,12%
COc1ccc(OC)c(C(=O)/C=C/c2cccnc2)c1,?,?,?,-100*,-25%,?
CN1CCc2nc(NC(=O)COc3ccc4ccccc4c3)sc2C1,?,-15%,?,-82*,-19%,?
SMILES,MARV entry inh,Vaccinia mCherry,LASV entry inh,HCMV inh,Vaccinia Venus,HCV inhibitor
Cc1ccc(S(=O)(=O)/N=C2/C=C(Sc3ncn[nH]3)C(=O)c3ccccc32)cc1,?,2.8µM*,2.9µM*,nt,7.1µM*,4µM*
COc1cccc(CNC(=O)CC(c2ccc(F)cc2)N2Cc3ccccc3C2=O)c1 (stereo not given),nt,-9%,6%[46.1 µM],-38,-11%,nt
CCOc1ccccc1CNC(=O)c1cccn1-c1nnc(N2CCCC2)s1,nt,-9%,-18%[46.1 µM],0,-16%,nt
Cc1nc(NC(=O)C2CC2)sc1C(=O)Nc1ccccc1Cl,nt,nt,nt,-104*,nt,?
CCOc1cc(N2CCOCC2)c(OCC)cc1NC(=O)Cc1ccccc1,17%[46.1 µM],-14%,-18%[46.1 µM],-20,-18%,1%
Cc1cc(C)nc(NC(N)=NC(C)c2ccccc2)n1 (stereo not given),?,?,1%,-17,?,1%
C/C(=N/NC(=O)CNC(=O)COc1ccccc1)c1ccco1,?,-22%,-1%,-63*,-8%,5%
CCc1ccc(/C(C)=N/NC(=O)c2ccccn2)cc1,nt,nt,nt,14,nt,-2%
O=C1CC(Sc2nnc(-c3ccccc3O)o2)C(=O)N1c1ccccc1 (stereo not given),-6%,i,9.2µM*,-32,6%,25%
CC1CCN(S(=O)(=O)c2ccc3c(c2)CCN3)CC1,nt,-20%,9%[46.1 µM],105,-16%,nt
CCn1cc(S(=O)(=O)c2ccccc2)c(=O)c2cc(C)ccc21,-3%[46.1 µM],-7%,-17%[46.1 µM],18,-3%,nt
C/C(=N/O)C(=O)NCCCNCCCN(C)C,5%[46.1 µM],nt,nt,nt,nt,nt
COc1ccc(NC(=O)Nc2cc(C)ccc2OC)cc1,0%,nt,-4%,-10,nt,?
Cc1ncsc1CCC(=O)N1CCCC(c2nc(-c3ccncc3)ncc2-c2ccccc2)C1 (stereo not given),nt,-25%,nt,nt,-14%,nt
N=c1c(-c2nc3ccccc3[nH]2)cc(C(=O)c2ccco2)nn1-c1ccccc1,?,nt,-8%,?,nt,7.9µM*
COc1ccc(OC)c(CN2CCCC(n3cc(C(=O)N4CCCCC4)nn3)C2)c1 (stereo not given),nt,-10%,nt,nt,-15%,nt
CCc1sc(C(=O)Nc2ccccc2N2CCOCC2)cc1C,-26%[46.1 µM],i,-14%[46.1 µM],-75*,-13%,?
COc1cc(/C(C)=N\NC(=O)CSc2nc3ccccc3n2C)ccc1O,?,?,?,-13,-22%,-25%
C#CCN(C[C@@H]1[C@@H](OC(=O)NCCCCCC)[C@@H](OC(=O)NCCCCCC)Cn2c(=O)ccc(=O)n21)S(=O)(=O)c1ccc(C)cc1,nt,?,nt,-104*,5.6µM*,nt
COc1ccc(NC(=O)c2cc([N+](=O)[O-])ccc2O)cc1,nt,6.3µM*,nt,-102*,?,?
CCOc1ccc(S(=O)(=O)NCCc2csc(-c3ccc(Cl)cc3)n2)cc1,nt,-6%,-15%[46.1 µM],?,-15%,nt
CCN(CC)S(=O)(=O)c1ccc(C(=O)NCc2ccc(C)cc2)cc1,-26%[46.1 µM],-11%,18µM*,-2,-14%,0%
CC1CCN(S(=O)(=O)c2ccc3c(c2)N(CC(=O)O)C(=O)CO3)CC1,nt,-4%,18%[46.1 µM],-23,-20%,nt
Cc1c(C(=O)NCc2ccccn2)oc2ccc(Br)cc12,21%,97%,20%,31,-11%,-18%
